The values below come from PubChem BioAssay (NCATS).

Activity calls are given as the source filed them. Calls come from the whole dose curve; as a rule, active = well fitted curve in the direction sought with a large enough effect; inconclusive = small, poorly fitted or top-dose-only effect, or another doubt; inactive = no such curve, though single readings can be large or run the other way.

Sequence of Hexokinase-4 (Homo sapiens) + Glucokinase regulatory protein (Homo sapiens) (P35557 whole entry, looked up): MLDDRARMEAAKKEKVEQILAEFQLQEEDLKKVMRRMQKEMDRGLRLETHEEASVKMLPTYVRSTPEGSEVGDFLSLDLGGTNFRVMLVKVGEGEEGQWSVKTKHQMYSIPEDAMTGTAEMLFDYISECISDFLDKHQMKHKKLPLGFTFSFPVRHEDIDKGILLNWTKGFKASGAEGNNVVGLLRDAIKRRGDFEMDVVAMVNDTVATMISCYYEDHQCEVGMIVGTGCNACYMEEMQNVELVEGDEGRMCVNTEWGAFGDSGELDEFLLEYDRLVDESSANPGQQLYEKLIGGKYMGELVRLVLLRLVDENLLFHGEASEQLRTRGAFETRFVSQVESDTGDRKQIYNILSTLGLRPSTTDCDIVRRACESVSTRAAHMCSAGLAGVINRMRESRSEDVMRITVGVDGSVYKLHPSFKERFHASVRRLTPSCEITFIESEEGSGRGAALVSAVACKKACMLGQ
Sequence of Hexokinase-4 (Homo sapiens) + Glucokinase regulatory protein (Homo sapiens) (Q14397 whole entry, looked up): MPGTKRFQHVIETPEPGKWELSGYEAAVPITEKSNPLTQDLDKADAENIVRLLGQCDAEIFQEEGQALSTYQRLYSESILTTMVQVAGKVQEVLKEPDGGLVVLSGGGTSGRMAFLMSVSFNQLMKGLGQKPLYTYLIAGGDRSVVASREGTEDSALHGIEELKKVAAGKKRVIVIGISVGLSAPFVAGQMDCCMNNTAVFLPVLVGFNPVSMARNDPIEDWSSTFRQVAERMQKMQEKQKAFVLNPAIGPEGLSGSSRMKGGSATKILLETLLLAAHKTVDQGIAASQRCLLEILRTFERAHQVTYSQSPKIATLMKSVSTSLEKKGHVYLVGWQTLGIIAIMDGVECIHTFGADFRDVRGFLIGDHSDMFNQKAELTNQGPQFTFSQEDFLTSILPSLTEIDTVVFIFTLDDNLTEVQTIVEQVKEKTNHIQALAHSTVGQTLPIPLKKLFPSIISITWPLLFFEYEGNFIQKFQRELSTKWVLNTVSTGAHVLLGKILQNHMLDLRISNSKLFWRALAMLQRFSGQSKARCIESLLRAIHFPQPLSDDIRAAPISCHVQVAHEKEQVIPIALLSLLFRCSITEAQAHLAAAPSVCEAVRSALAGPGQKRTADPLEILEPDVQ

This assay addresses Hexokinase-4 (Homo sapiens) + Glucokinase regulatory protein (Homo sapiens) (UniProt P35557+Q14397). Nature of the assay: qHTS assay for inhibitors of recombinant human GCK-GKRP interaction: ADP-Glo assay (AID 743206). Particulars: ADP-Glo luminescence, 60 min, 0% = vehicle-only wells with enzyme present; series mostly up to 76.9 µM. The source says: Glucokinase (GCK) is a glucose sensor in hepatocytes and pancreatic beta-cells. Hepatic GCK is regulated by glucokinase regulatory protein (GKRP), which is predominantly localized to the liver. GKRP binds to GCK inhibiting its activity in the fasting state while in the presence of glucose the GKRP is displaced. There is an additional layer of regulation by fructose 1-phosphate and fructose 6-phosphate, which inhibit and enhance the GCK-GKRP interaction, respectively. GCK plays a role in glucose homeostasis and there is an interest in the development of strategies to activate GCK to lower blood glucose levels in type 2 diabetes. To date the majority of effort has focused on direct activation of GCK and the assays developed herein look to activate GCK by inhibiting its binding to GKRP. A compound that inhibits the interaction of GCK with GKRP could be important for the treatment of diabetes and can also be used as a tool compound to further elucidate GCK-GKRP biology. To that end, we have developed a sensitive HTS biochemical assay where in GCK activity is coupled to luciferase to interrogate the GCK-GKRP interaction. This assay was screened against a small compound library to look for modulators of activity.
2 uL of 15 nM GST-GCK and 15 nM FLAG-GKRP proteins with 2 uM S6P (columns 1-2, 4-48; Millipore, Billerica, MA) are dispensed into Greiner, white solid-bottom 1536-well assay plates; columns 3 receive buffer without GCK as a control for maximum inhibition. Compounds (23 nL) are then transferred via Kalypsys pin tool equipped with 1536-pin array (10 nL slotted pins, V&P Scientific, San Diego, CA). The library compounds are in columns 5-48 and columns 1-4 serve as controls with DMSO in columns 1 and 3 and 26 mM 1:1.5 fold serial of gluckokinase activator (GKA-EMD) in column 2 and 26 mM of the glucokinase activator (GKA-EMD) in column 4. Following addition of compound, 1 uL of ATP […] is added, and the plate is incubated for 60 minutes at room temperature. The amount of ADP is then quantified by the ADP-Glo Kit (Promega, Madison, WI). First, 2 uL of the first kit reagent is added, and the reaction is incubated for 45 minutes; then, 4 uL of the second kit reagent are added and the reaction is incubated for 30 minutes at which time the luminescence is read on a Viewlux plate reader (Perkin-Elmer, Waltham, MA). The final concentration of reagents in the reaction are 0.4 mM ATP, 25 mM Hepes pH 7.6, 25 mM KCl, 2 mM MgCl2, 1 mM DTT, 0.025% BSA, 0.01% Tween 20, 5 mM glucose. Data are normalized to DMSO-treated control columns with (maximum signal) and without (minimum signal) enzyme.
Turning to `CC(C)c1cccc(C(C)C)c1O`, the result was inactive.
To `NCCc1ccc(O)cc1` belongs “inactive”; to `CC(NC(C)(C)C)C(=O)c1cccc(Cl)c1` (stereo not given), “inactive”.
As to `O=c1[nH]oc2c1CCNC2`, the result was inactive.
For `COc1ccc2c(c1OC)C(=O)O[C@H]2[C@@H]1c2cc3c(cc2CCN1C)OCO3`, the result was inactive.
In the case of `CCC1(c2ccc(N)cc2)CCC(=O)NC1=O` (stereo not given), the outcome was inactive.
In the case of `O=C(O)CCCc1ccc(N(CCCl)CCCl)cc1`, the result was inactive.
The same measure for `CCCCC/C=C\C/C=C\C/C=C\C/C=C\CCCC(=O)NCC(=O)O`: “inactive”.
To `CN1C(=O)CCS(=O)(=O)C1c1ccc(Cl)cc1` (stereo not given) belongs “inactive”; to `Cc1ncsc1CCCl`, “inactive”; to `O=C(CCCN1CCC2(CC1)C(=O)NCN2c1ccccc1)c1ccc(F)cc1`, “inactive”.
To `CC(C)(C)NCC(O)c1ccccc1Cl` (stereo not given) belongs “inactive”.
For the compound `CC(C)N(CCC(C(N)=O)(c1ccccc1)c1ccccn1)C(C)C` (stereo not given), the outcome was inactive.
To `O=P1(N(CCCl)CCCl)NCCCO1` (stereo not given) belongs “inactive”.
In the case of `C=C(C)[C@H]1CN[C@H](C(=O)O)[C@H]1CC(=O)O`, the result was inactive.
